From PubChem BioAssay (NCI)
Compounds without any hit were thinned out: in the full panel of roughly 83,000, 20% have a hit.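 Treatment: one concentration, 48 hours, 96-well format. Scoring: percent growth, with anything below 10 considered active.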 A number with no mark means an inactive call. Calls of active or inactive are those of the source.

Each compound was assayed on CAKI-1 renal (assay: NCI-60 one-dose screen, 48 h (100 = growth as untreated, 0 = no growth, -100 = all killed)). Conditions: 10 µM unless noted.

| Compound | growth |
| --- | --- |
| CNc1cc(C(=O)O)nc(NC)n1 | 98.4% |
| Brc1ccc2c(c1)CN(C1CCCCC1)CO2 | 102% |
| CCN=C1C=CC(=C(c2ccc(N(CC)CC)cc2)c2ccc(N(CC)CC)cc2)c2ccccc21 | -86.3% (active) |
| O=C(CSc1nc2ccc([N+](=O)[O-])cc2[nH]1)Nc1ccc(F)c(Cl)c1 | 9.26% (active) |
| COc1ccc(-c2ccc(NNC(=O)c3ccc(F)cc3)nn2)cc1OC | 17.3% |
| CCOC(CNC(=O)c1cccc([N+](=O)[O-])c1)OCC | 89.9% |
| CN(C)C(=S)Sc1ccc([N+](=O)[O-])cc1[N+](=O)[O-] | 4.43% (active) |
| CCN(CC)CC(C)Nc1ccc(C)c2sc3ccccc3c(=O)c12 (stereo unspecified) | 39.3% |
| CN(C)Cc1ccc[nH]1 | 81.8% |
| CNC(=O)c1cc(Oc2cccc3nc(NC(=O)Nc4cc(C(F)(F)F)cc(C(F)(F)F)c4)ccc23)ccn1 | 23.6% |
| CC1=CC[C@@H]2C(C)(C)[C@@H](O)CC[C@@]2(C)[C@@H]1COc1ccc2ccc(=O)oc2c1 | 36.5% |
| CC(=O)CC(=O)SC1=NCCS1 | 97.2% |
| CSc1cccc([N+](=O)[O-])c1 | 101% |
| O=C1/C(=C\c2cccn2Cc2ccccc2)c2ccccc2N1c1c(Cl)cccc1Cl | 55.8% |
| COc1ncnc2c(-c3ccccc3)cn(COCc3ccccc3)c12 | 64.3% |
| C=C(C)[C@@H]1CC[C@]2(C(=O)NCCCN)CC[C@]3(C)[C@H](CC[C@@H]4[C@@]5(C)CC[C@H](O)C(C)(C)[C@@H]5CC[C@]43C)[C@@H]12 | -54.5% [100 µM] (active) |
| COc1ccc(/C=C/C=C\C(=O)c2ccc(-n3ccnc3)cc2)cc1 | 90.9% |
| Cc1ccccc1-n1nnc(C(=O)Nc2nc3ccc(F)cc3s2)c1C | 49.6% |
| O=C(N/N=C/c1ccc([N+](=O)[O-])cc1)c1ccc(Br)o1 | 106% |

| Compound | growth |
| --- | --- |
| Cc1nc(-c2ccccc2)sc1CC#N | 97.6% |
| O=S(=O)(/N=c1/n(-c2ccccc2)nc2n1CCN2C1=NCCN1)c1ccc(-c2ccccc2)cc1 | 92% |
| Nc1ccc2c(c1)Cc1cc(NC(=O)C(F)(F)F)ccc1-2 | 96.3% |
| O=C(Nc1ccc(C(=O)/C=C/c2ccc(N3CCOCC3)cc2)cc1)Nc1ccc([N+](=O)[O-])cc1 | 82.6% |
| C=CCc1nc2ccccc2s1 | 98.3% |
| O=C(Nc1cc(F)cc2cccnc12)c1cnc(N2CCNCC2)cn1 | 52.4% |
| C[n+]1c2ccccc2nc2c(N)cc(N)cc21 | 111% |
| CCOC(=O)CCC[P+](c1ccccc1)(c1ccccc1)c1ccccc1 | 101% |
| COc1ccc2nc3ccccc3c(NCCNCCO)c2c1 | 6.25% (active) |
| c1nc(N2CCOCC2)c2[nH]ccc2n1 | 103% |
| Oc1c(CNCCNCc2cc(Cl)cc(Cc3ccccc3)c2O)cc(Cl)cc1Cc1ccccc1 | 6.39% (active) |
| COc1cc(Cl)cc(-c2nn(C(=O)NS(=O)(=O)c3ccccc3)cc2-c2ccncc2)c1 | 80.9% |
| COc1cccc(-c2[nH]c(=S)ncc2C(=O)c2ccccc2)c1 | 58.9% |
| CC(C)(C)c1cc(C(=O)Nc2ccccc2C(=O)NCCN)cc(C(C)(C)C)c1 | 45.4% |
| N=C(N)c1ccc(-c2ccc(-c3ccc(-c4cccs4)s3)s2)cc1F | 93.6% |
| Cc1c(Cn2cc(COc3ccc(Br)cc3)nn2)c(C)c(Cn2cc(COc3ccc(Br)cc3)nn2)c(C)c1Cn1cc(COc2ccc(Br)cc2)nn1 | 75.1% |
| CCc1ccc(-c2ccc(COc3ccc(CC4SC(=O)NC4=O)cc3)cc2)cc1 (stereo unspecified) | 51% |
| Cc1ccc(N)c(O)c1 | 94.8% |
| CCCCN(CCCC)CC(O)c1ccc(OCc2ccccc2)c2ccccc12 (stereo unspecified) | 26.3% |

The compounds below were run on A498 renal in the same assay as above. Conditions: 10 µM unless noted.

| Compound | growth |
| --- | --- |
| CNc1cc(C(=O)O)nc(NC)n1 | 79.7% |
| Brc1ccc2c(c1)CN(C1CCCCC1)CO2 | 100% |
| CCN=C1C=CC(=C(c2ccc(N(CC)CC)cc2)c2ccc(N(CC)CC)cc2)c2ccccc21 | -89.3% (active) |
| O=C(CSc1nc2ccc([N+](=O)[O-])cc2[nH]1)Nc1ccc(F)c(Cl)c1 | -13.1% (active) |
| COc1ccc(-c2ccc(NNC(=O)c3ccc(F)cc3)nn2)cc1OC | 2.09% (active) |
| CCOC(CNC(=O)c1cccc([N+](=O)[O-])c1)OCC | 84.5% |
| CN(C)C(=S)Sc1ccc([N+](=O)[O-])cc1[N+](=O)[O-] | 80.5% |
| CCN(CC)CC(C)Nc1ccc(C)c2sc3ccccc3c(=O)c12 (stereo unspecified) | 60.1% |
| CN(C)Cc1ccc[nH]1 | 76.8% |
| CNC(=O)c1cc(Oc2cccc3nc(NC(=O)Nc4cc(C(F)(F)F)cc(C(F)(F)F)c4)ccc23)ccn1 | -36% (active) |
| CC1=CC[C@@H]2C(C)(C)[C@@H](O)CC[C@@]2(C)[C@@H]1COc1ccc2ccc(=O)oc2c1 | 83.2% |
| CC(=O)CC(=O)SC1=NCCS1 | 121% |
| CSc1cccc([N+](=O)[O-])c1 | 121% |
| O=C1/C(=C\c2cccn2Cc2ccccc2)c2ccccc2N1c1c(Cl)cccc1Cl | 72.9% |
| COc1ncnc2c(-c3ccccc3)cn(COCc3ccccc3)c12 | 51.9% |
| C=C(C)[C@@H]1CC[C@]2(C(=O)NCCCN)CC[C@]3(C)[C@H](CC[C@@H]4[C@@]5(C)CC[C@H](O)C(C)(C)[C@@H]5CC[C@]43C)[C@@H]12 | -44.8% [100 µM] (active) |
| COc1ccc(/C=C/C=C\C(=O)c2ccc(-n3ccnc3)cc2)cc1 | 73.3% |
| Cc1ccccc1-n1nnc(C(=O)Nc2nc3ccc(F)cc3s2)c1C | 31.4% |
| O=C(N/N=C/c1ccc([N+](=O)[O-])cc1)c1ccc(Br)o1 | 116% |

| Compound | growth |
| --- | --- |
| Cc1nc(-c2ccccc2)sc1CC#N | 85.6% |
| O=S(=O)(/N=c1/n(-c2ccccc2)nc2n1CCN2C1=NCCN1)c1ccc(-c2ccccc2)cc1 | 82.9% |
| Nc1ccc2c(c1)Cc1cc(NC(=O)C(F)(F)F)ccc1-2 | 84.6% |
| O=C(Nc1ccc(C(=O)/C=C/c2ccc(N3CCOCC3)cc2)cc1)Nc1ccc([N+](=O)[O-])cc1 | 5.47% (active) |
| C=CCc1nc2ccccc2s1 | 108% |
| O=C(Nc1cc(F)cc2cccnc12)c1cnc(N2CCNCC2)cn1 | 88.7% |
| C[n+]1c2ccccc2nc2c(N)cc(N)cc21 | 121% |
| CCOC(=O)CCC[P+](c1ccccc1)(c1ccccc1)c1ccccc1 | 86.3% |
| COc1ccc2nc3ccccc3c(NCCNCCO)c2c1 | -60.4% (active) |
| c1nc(N2CCOCC2)c2[nH]ccc2n1 | 96.3% |
| Oc1c(CNCCNCc2cc(Cl)cc(Cc3ccccc3)c2O)cc(Cl)cc1Cc1ccccc1 | 36.2% |
| COc1cc(Cl)cc(-c2nn(C(=O)NS(=O)(=O)c3ccccc3)cc2-c2ccncc2)c1 | 82.9% |
| COc1cccc(-c2[nH]c(=S)ncc2C(=O)c2ccccc2)c1 | 75% |
| CC(C)(C)c1cc(C(=O)Nc2ccccc2C(=O)NCCN)cc(C(C)(C)C)c1 | -11.6% (active) |
| N=C(N)c1ccc(-c2ccc(-c3ccc(-c4cccs4)s3)s2)cc1F | 0.519% (active) |
| Cc1c(Cn2cc(COc3ccc(Br)cc3)nn2)c(C)c(Cn2cc(COc3ccc(Br)cc3)nn2)c(C)c1Cn1cc(COc2ccc(Br)cc2)nn1 | 80.6% |
| CCc1ccc(-c2ccc(COc3ccc(CC4SC(=O)NC4=O)cc3)cc2)cc1 (stereo unspecified) | 100% |
| Cc1ccc(N)c(O)c1 | 50.7% |
| CCCCN(CCCC)CC(O)c1ccc(OCc2ccccc2)c2ccccc12 (stereo unspecified) | 97.2% |
